Source: PubChem BioAssay (Tox21)
Inconclusive results are not listed. Entries that show only a call come without a potency. Active and inactive are the calls of the source. The call rests on the fitted dose curve; in most records, active means well fitted inhibition curve with a large enough effect in the repeat runs; inconclusive means weak or mixed curves, or effect the other way; inactive means no such curve, though single readings can be large or run the other way.
Potency means the concentration at half of the fitted maximal effect.

What follows are compounds tested against Nuclear receptor ROR-gamma (Homo sapiens) (UniProt P51449) (assay: qHTS assay to identify small molecule antagonists of the retinoid-related orphan receptor gamma (ROR-gamma) signaling pathway (AID 1159521; further: nearly all actives have a fitted effect of over 50% in size)). Conditions: Tet-on RORgamma CHO cells, RORE-luciferase, 16 h; series mostly up to 92.4 µM.
From the text: U.S. Tox21 Program National Center for Advancing Translational Sciences [NCATS] NIH Chemical Genomics Center [NCGC] U.S. Environmental Protection Agency [EPA] National Institutes of Environmental Health Sciences [NIEHS] National Toxicology Program [NTP] U.S. Food and Drug Administration [FDA] Tox21 Assay Overview: Nuclear steroid hormone receptors are involved in many biological processes including inflammatory responses, cell proliferation, and apoptosis. Environmental factors or compounds disrupting these nuclear receptor pathways and gene expression may promote susceptibility to immunotoxicants and autoimmune diseases. One important group of these expression factors are the retinoid-related orphan receptors. To assess compounds that may interfere with the retinoid-related orphan receptor gamma (ROR-gamma) transcription factor, a cell-based luciferase assay was used. The CHO cell-based assay utilizes a TET-inducible ROR expression factor and ROR response element-LUC reporter gene. Reporter gene activity was induced using Doxycycline Hyclate and measured after 16 hr incubation. Tet-on ROR gamma CHO cells were used to screen against the Tox21 10K compound library for ROR gamma antagonists by quantification of decreased reporter gene activity in terms of decreased luminescence.
Tox21 Assay Protocol Summary: Tet-on ROR gamma CHO cells were dispensed at 1,000 cells in 4 uL of culture medium per well into white wall/solid bottom 1536-well plates using a Multidrop Combi (Thermo Scientific, Waltham, MA) dispenser. Following incubation at 37 C and 5% CO2 for 4 hr, 23 nL of compounds dissolved in DMSO, positive controls or DMSO only were transferred by a Pintool station (Kalypsys, San Diego, CA) and after 2 hr incubation at 37 C, one ul of 1 uM (final concentration) of Doxycycline Hyclate was added to all the wells by using a Flying Reagent Dispenser (FRD) (Aurora Discovery, San Diego, CA). After 16 hr incubation at 37 C and 5% CO2, 5 uL of ONE-Glo reagent (Promega Corporation, Madison, WI) was added to each assay plate using FRD. After 30 min incubation at room temperature, luminescence was quantified on a ViewLux plate reader (Perkin Elmer, Waltham, MA).
In the case of `CCc1ccccc1`, the Potency is reported as “inactive”. With `C=C1CCC2CC1C2(C)C` (stereo not given) the Potency was “inactive”. With `CC(C)(C)C(=O)C(=O)O` the Potency was “inactive”. With `CCCCCCCCCI` the Potency was “inactive”. In the case of `Brc1cc2ccccc2c2ccccc12`, the Potency is reported as 21.8 µM (active). In the case of `CCC(C)(C)OC`, the Potency is reported as “inactive”. In the case of `Cc1cc(=O)c2c(O)c3c(O)cc(=O)c4c3c3c(cc(O)c1c23)C(C)(C)C=4O`, the Potency is reported as 0.82 µM (active). `CC(=O)Oc1ccc([N+](=O)[O-])cc1CCl` was tested, and the Potency was “inactive”. `CC(C)COCC(CN(Cc1ccccc1)c1ccccc1)N1CCCC1` (stereo not given) was tested, and the Potency was 23.7 µM (active). For `N#CCc1ccc(Cl)cc1Cl`, the Potency was “inactive”. With `C(=C\c1ccccc1)/c1ccccc1` the Potency was “inactive”. In the case of `CC=C(Cl)Cl`, the Potency is reported as “inactive”. In the case of `CCCCCCNC(=O)n1cc(F)c(=O)[nH]c1=O`, the Potency is reported as “inactive”. With `O=C(/C=C/c1ccccc1)OCCc1ccccc1` the Potency was “inactive”. In the case of `COc1cc(Nc2c(C#N)cnc3cc(OCCCN4CCN(C)CC4)c(OC)cc23)c(Cl)cc1Cl`, the Potency is reported as “inactive”. `COc1cc(C(=O)NCCCCCC(=O)O)cc(OC)c1OC` was tested, and the Potency was “inactive”. `N#[N+]c1ccc2c(S(=O)(=O)[O-])cccc2c1O` was tested, and the Potency was “inactive”. In the case of `CCCCCCCCN`, the Potency is reported as “inactive”. `COc1ccccc1NC(=O)c1cc2ccccc2cc1O` was tested, and the Potency was 30.6 µM (active). In the case of `CCCCCCCCC(CCCCCC)C(=O)O` (stereo not given), the Potency is reported as “inactive”. `CC(=O)OCC[N+](C)(C)C` was tested, and the Potency was “inactive”. For `CN1CCCN=C1COC(=O)C(O)(c1ccccc1)C1CCCCC1` (stereo not given), the Potency was “inactive”. With `CC(CO)CO` the Potency was “inactive”. With `CN1CCCC(n2nc(Cc3ccc(Cl)cc3)c3ccccc3c2=O)CC1` (stereo not given) the Potency was “inactive”. With `CS(=O)(=O)c1ccc(-c2cn3ccccc3n2)cc1` the Potency was “inactive”. `OC(CCN1CCCC1)(c1ccccc1)C1CCCCC1` (stereo not given) was tested, and the Potency was “inactive”. For `O=c1c(O)c(-c2ccc(O)cc2)oc2cc(O)cc(O)c12`, the Potency was “inactive”. For `CC(C)C=O`, the Potency was “inactive”. `CC(=O)N/N=C/c1ccc([N+](=O)[O-])o1` was tested, and the Potency was “inactive”. In the case of `O=C=Nc1cccc(C(F)(F)F)c1`, the Potency is reported as “inactive”. With `CC(=O)OCCN(CCOC(C)=O)c1ccc(N=Nc2ccc([N+](=O)[O-])cc2C#N)cc1` the Potency was “inactive”. With `CCCCOc1ccc(OCCCN2CCOCC2)cc1` the Potency was “inactive”. For `CC(O)c1ccccc1` (stereo not given), the Potency was “inactive”. For `O=C(CCCN1CC=C(n2c(=O)[nH]c3ccccc32)CC1)c1ccc(F)cc1`, the Potency was “inactive”. With `CCC(OCCCOC)OC(C)=O` (stereo not given) the Potency was “inactive”. In the case of `Oc1ccc(Cl)c2cccnc12`, the Potency is reported as “inactive”. For `C=CCc1ccccc1OCC(O)CNC(C)C` (stereo not given), the Potency was “inactive”. `O[C@@H]1CO[C@H]2[C@@H]1OC[C@@H]2O` was tested, and the Potency was “inactive”. `CCOC(=O)/C=C/C(=O)OCC` was tested, and the Potency was “inactive”. With `CC(C)C[C@H](NC(=O)[C@H](CCc1ccccc1)NC(=O)CN1CCOCC1)C(=O)N[C@@H](Cc1ccccc1)C(=O)N[C@@H](CC(C)C)C(=O)[C@@]1(C)CO1` the Potency was 1.19 µM (active).
